D3 ag – activates the human D3 dopamine receptor; P35462; D3R DiscoveRx beta-arrestin cells, luminescence, 90 min; max activation, %; 410,000 tested, 0.58% active; in the data active = max activation above about 30%
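Cells at 1500/well, incubated overnight, then treated with pinned compounds (dopamine as control) for 90 min at 37 degrees C. DiscoveRx reagent added for 30 - 60 minutes at room temperature; luminescence read.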
D3 antag – antagonists of human D3 dopamine receptor; D3R cells, DiscoveRx beta-arrestin luminescence, antagonist mode; active compounds read low; max response, negative = inhibition, %; 360,000 tested, 2.5% active; in the data active = max response below about -50%; inconclusive = no clear call, values can overlap the other calls
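Cells expressing the human receptor were seeded at 1500 cells/well, incubated overnight at 37 degrees C in 5% CO2, then exposed to library compounds with dopamine controls for 90 minutes at 37 degrees C before luminescent detection.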
IL1B secr inh – inflammasome signaling inhibition, IL-1 beta readout. THP-1 LPS/ATP IL-1B secretion, AlphaLISA, 16 h; active compounds read low. activity change, % at 57.5 µM. 360,000 tested, 4.7% active. AID 743279; in the data active = activity change below about -50%; inconclusive = mostly about -30% to -49%
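Secreted IL-1B measured by AlphaLISA bead assay after 16 h compound exposure of THP-1 cells; compounds (final up to 57.5 uM) added 1 h before LPS (250 ng/mL) and ATP (1.25 mM) stimulation; lower signal means less secretion.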
DT40 TDP1 CPT – DT40-hTDP1 cell growth loss with CPT. chicken DT40 Tdp1-/-;hTDP1 cells + 20 nM CPT, ATP luminescence, 48 h. Potency, µM (doses to about 46.2 µM), hits mostly inhibitors. 420,000 tested, 12% active; also: nearly all actives have a fitted effect of over 55% in size
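Cell growth measured by CellTiter-Glo luminescence after a minimum 48 h, 37 C compound exposure with 20 nM CPT in Tdp1-knockout DT40 cells stably expressing hTDP1, seeded 400/well; qHTS titration format.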
DT40 TDP1 no CPT – qHTS for Inhibitors of human tyrosyl-DNA phosphodiesterase 1 (TDP1): qHTS in cells in absence of CPT; DT40 Tdp1-/- hTDP1 cells, no CPT, ATP luminescence, 48 h; 420,000 tested, 15% active; AID 686978, 2013; Potency, µM (doses to about 46.2 µM), actives largely listed as inhibitors; also: nearly all actives have a fitted effect of over 55% in size
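Seeded 400 DT40-hTDP1 cells/well (vehicle DMSO, no 20 nM CPT); pinned compounds; ≥48 hr at 37 °C; CellTiter-Glo luminescence as viability measure.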
ClpP mod – qHTS Assay for Activators of ClpP; 340,000 tested, 1.9% active; purified B. subtilis ClpP, FRET peptide cleavage, 20 min; ATP-dependent Clp protease proteolytic subunit (Bacillus subtilis (strain 168)), P80244; Potency, µM (titrated, usually from 57.5 µM); active = well fitted falling curve with a large enough effect; inconclusive = small, poorly fitted or top-dose-only effect; inactive = no such curve, though single readings can be large or run the other way; also: the source files actives as falling curves though it sought activators and does not explain the sign; nearly all actives have a fitted effect of over 65% in size
Target sequence (P80244 whole entry, looked up): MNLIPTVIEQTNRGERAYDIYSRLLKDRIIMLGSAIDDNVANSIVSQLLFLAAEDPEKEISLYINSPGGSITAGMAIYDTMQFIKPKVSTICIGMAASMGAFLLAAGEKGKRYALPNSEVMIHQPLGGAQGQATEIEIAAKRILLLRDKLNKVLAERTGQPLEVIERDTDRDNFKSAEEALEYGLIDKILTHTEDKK
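Purified B. subtilis ClpP, 10 microg/mL final in Tris/HCl pH8 with KCl, BSA, glycerol and Tween-20, cleaved an Abz/nitrotyrosine-quenched decapeptide. Fluorescence (ex 320, em 430) was read at 0 and 20 min at room temperature. Delta was normalized to 5.8 microM ADEP and DMSO/no-enzyme controls.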
Large screens that a line does not name were inactive; ! = not active in a repeat. A selection: hits, their analogues and other compounds. The true share with any hit is near 21%. Unless noted, calls follow the shape of the dose curve; as a rule, active = well fitted inhibition curve with a large enough effect; inconclusive = small, poorly fitted or top-dose-only effect; inactive = flat fitted curve, though single readings scatter.

O=C(Nc1ccc(Cl)cc1)Nc1nccs1	DT40 TDP1 CPT 4.1µM, DT40 TDP1 no CPT 2.9µM
OC1/C(=C/c2ccc(F)cc2)N2CCC1CC2 (stereo unspecified)	none
Nc1cccc(SC2CC(=O)N(c3ccc(Cl)cc3C(=O)c3ccccc3)C2=O)c1 (stereo unspecified)	DT40 TDP1 CPT inconclusive, DT40 TDP1 no CPT 21µM
COc1cccc(C(=O)C2CCCN(Cc3ccc(F)cc3)C2)c1 (stereo unspecified)	D3 antag -56 (no result: ClpP mod)
COC(=O)C1=C(c2cc3ccccc3o2)C[C@@H]2CC[C@H]1N2C(=O)N1CCCC1	DT40 TDP1 CPT inconclusive, DT40 TDP1 no CPT 16µM
Cc1cccnc1-n1c(CN2C(=O)c3ccccc3C2=O)nc2ccccc2c1=O	none
CCOc1ccc(-c2cc(C(=O)N3CCC4(CC3)OCCO4)c3ccccc3n2)cc1	DT40 TDP1 CPT 5.2µM, DT40 TDP1 no CPT inconclusive (no result: ClpP mod)
CCCCC(CC)COCCCN=Cc1c(O)[nH]c(=S)[nH]c1=O (stereo unspecified)	D3 antag inconclusive, DT40 TDP1 CPT inconclusive, DT40 TDP1 no CPT inconclusive
COc1ccc(CN2CCN(C(=O)Cc3ccccc3)CC2)c(OC)c1	none
Fc1cccc(CN2CCN(c3ccc(Cl)cc3)CC2)c1	D3 antag -72, DT40 TDP1 CPT inconclusive, DT40 TDP1 no CPT inconclusive
O=C(Nc1ccccc1)c1cc([N+](=O)[O-])ccc1N1CCNCC1	none (no result: ClpP mod)
CN1C(=O)COc2c(C(=O)N[C@@H]3CN4CCC3CC4)cc(Cl)cc21	none (no result: D3 ag, D3 antag, IL1B secr inh, ClpP mod)
CCCCCn1c(=O)c(C(=O)NCCc2ccccc2)c(O)c2ccccc21	DT40 TDP1 CPT inconclusive, DT40 TDP1 no CPT inconclusive
Cc1ccc(S(=O)(=O)NC(=O)NC2CCCC2)cc1	none (no result: D3 antag, IL1B secr inh, ClpP mod)
Cc1cccc(-n2c(/C=C/c3c[nH]c4ccccc34)nc3ccccc3c2=O)c1	DT40 TDP1 CPT 2.6µM, DT40 TDP1 no CPT 2.6µM (no result: D3 antag, IL1B secr inh)
CN1CCN(c2cc([N+](=O)[O-])ccc2Cl)CC1	D3 antag -99
COc1cccc(C(=O)C2CCCN(Cc3cccc(C)n3)C2)c1 (stereo unspecified)	DT40 TDP1 CPT 18µM, DT40 TDP1 no CPT 16µM
C[C@]12CCC3C(CC[C@H]4C[C@@H](O)[C@H](O)C[C@]34C)C1CC[C@@H]2O (stereo partly specified)	none (no result: ClpP mod)
c1ccc2c[n+](CCCCCCCCCC[n+]3ccc4ccccc4c3)ccc2c1	DT40 TDP1 CPT 10µM, DT40 TDP1 no CPT 8.3µM (no result: D3 ag, D3 antag, IL1B secr inh)
COc1cccc(CN2CCN(Cc3cccc(F)c3)CC2)c1	none
S=C=Nc1cccc(C2(N3CCCCC3)CCCCC2)c1	D3 ag 84, IL1B secr inh -54, DT40 TDP1 CPT 21µM, DT40 TDP1 no CPT 16µM
CN1CCN(c2ccc(C(F)(F)F)cc2N)CC1	none (no result: ClpP mod)
COC(=O)C1=C(c2ccc(F)cc2OCc2ccccc2)C[C@@H]2CC[C@H]1N2C(=O)NCCOc1ccccc1	IL1B secr inh inconclusive, DT40 TDP1 CPT inconclusive, DT40 TDP1 no CPT 16µM
C=CCC1=C(C)C(OC(=O)C2C(C=C(C)C)C2(C)C)CC1=O (stereo unspecified)	DT40 TDP1 CPT inconclusive, DT40 TDP1 no CPT 24µM (no result: D3 antag, IL1B secr inh, ClpP mod)
Oc1ccc(Cl)c(Cl)c1Cl	none
O=C1NCCOC(=O)[C@@H](Cc2ccc(F)cc2)CC/C=C/C[C@H]1CC(=O)N(CCO)Cc1ccccc1	DT40 TDP1 CPT 21µM, DT40 TDP1 no CPT inconclusive

Screening results (PubChem BioAssay)
